PubChem BioAssay AID493200 (National Center for Advancing Translational Sciences (NCATS), 2011)
Inconclusive results are not listed. Unmarked numbers belong to inactive results. Calls follow the shape of the dose curve; as a rule, active = well fitted activation curve with a large enough effect; inconclusive = small, poorly fitted or top-dose-only effect; inactive = no such curve, though single readings can be large or run the other way.

Assay: qHTS Assay for Rab9 Promoter Activators: Initial hit validation from the primary screen; also: % of control where 0% means no effect
Conditions: Huh7 Rab9 promoter luciferase reporter, 24 h; series mostly up to 46.1 µM; activation: at the top concentration
Excerpt: NIH Chemical Genomics Center [NCGC] NIH Molecular Libraries Probe Production centers Network [MLPCN] MLPCN Grant: MH089537-01 Assay Submitter (PI): Yiannis A. Ioannou NCGC Assay Overview: Niemann Pick Type C (NPC) is a rare neurodegenerative lipidosis that is characterized by lipid storage in the endosomal/lysosomal system. Treatment modalities for this devastating disease are currently non-existent due to the severe obstacles associated with accessing the central nervous system with proteins or genes (Ioannou, 2000). We have developed a new paradigm, termed "Orphan Receptor Bypass Therapy" (ORByT), to address these disorders. This paradigm posits the existence of endogenous "suppressor" proteins whose expression can dramatically improve LSD pathogenesis. The goal is the identification/discovery of small chemical compounds that can modulate the expression of these proteins and provide a new treatment modality for these devastating disorders. One such protein whose overexpression reverses aspects of the NPC phenotype is Rab9. We have developed and optimized a cell based luciferase reporter assay in 1536 well format for the identification of up-regulators of the Rab9 promoter. This assay presents data on the validation of hits from the primary screen.
The Rab9 promoter is cloned in front of the luciferase reporter gene, therefore […] promoter activation results in luciferase expression. Frozen stock of the Rab9 promoter transfected Huh7 cells were obtained from the laboratory of Dr. Yiannis Ioannou (The Mount Sinai School of Medicine, New York, NY). Cells were propagated and maintained at NCGC in medium containing RPMI-1640 supplemented with 10% FBS, 2mM L-glutamine, and 50ug/ml penicillin/streptomycin. Cells were harvested in and plated for assays in OP-MEM I reduced-serum medium supplemented with 10% FBS. The Amplite luciferase reporter gene assay kit was purchased from ABD Bioquest and prepared/stored according to manufacturers recommendations. qHTS Assay Setup: 1.Dispensed 5ul of Huh7 cells stably expressing Rab9-luciferase at a density of 1500 cells per well 1536-well plates. 2.Incubate cells at 37C, 5% CO2, and 95% humidity for 2 hours. 3.Transferred 23nl per well of compound in DMSO solution. 4.Incubated at 37C, 5% CO2, and 95% humidity for 24 hours. 5.Dispensed 3ul per well of Amplite reagent(ABD Bioquest) per well. 6.Incubate at ambient for 10 minutes. 7.Read using the luminescence protocol on the ViewLux plate reader (Perkin Elmer).

Row | Structure (SMILES) | activation
1 | O=C1c2ccccc2C(=O)N1Cc1nc2ccccc2c(=O)n1-c1cccnc1 | -2.02%
2 | CN1CCc2cc3c(c4c2C1Cc1ccccc1-4)OCO3 (stereo unspecified) | -44.1%
3 | COc1cccc(CCNCc2ccc(SC)cc2)c1 | -3.84%
4 | CCC(=NCc1cccnc1)c1c(O)n(-c2ccccc2)c(=O)[nH]c1=O | 2.99%
5 | Cc1cccn2c(NCC3CCCO3)c(C(C)C)nc12 (stereo unspecified) | 1.37%
6 | COc1ccc(C(CC(=O)N2CCC3(CC2)OCCO3)NS(=O)(=O)c2ccc(F)cc2)cc1 (stereo unspecified) | -4.36%
